# Measurements reported in PubChem BioAssay AID2546 (National Center for Advancing Translational Sciences (NCATS), 2010).
# The whole screen tested about 310,000 compounds, of which about 11,000 (3.5%) were called active. About 8% were inconclusive and are not listed. This is one part of a sample in which actives are shown more often than they occur. Unmarked numbers belong to inactive results. The call rests on the fitted dose curve; in most records, active means well fitted inhibition curve with a large enough effect; inconclusive means small, poorly fitted or top-dose-only effect, or effect the other way; inactive means flat fitted curve, though single readings scatter.
# Test: VP16 counterscreen qHTS for inhibitors of ROR gamma transcriptional activity;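 further: Gal4-VP16 expression switched on by copper sulfate through the metallothionein promoter; nearly all actives have a fitted effect of over 50% in size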
# Settings: Drosophila S2 Gal4-VP16 UAS-luciferase, luminescence, 20 h; series mostly up to 53.6 µM; activity, negative = inhibition: at the top concentration
# On the % scale 0 is the no-effect control and ±100 the full control effect; potency means the concentration at half of the fitted maximal effect.
SMILES,"activity, negative = inhibition",Potency
Cc1cc(/C=N/NC(N)=O)c(C)n1C1CCCCC1,-0.922%,–
Cc1cc(N/N=C\c2ccc(Br)cc2)nc(-n2nc(C)cc2C)n1,–,1.41 µM (active)
Cc1noc(C)c1C(=O)OCC(=O)/C=C1\N(C)c2ccccc2C1(C)C,-5.14%,–
CC1=CC(C)(C)Nc2ccc(OC(=O)C(Cc3ccccc3)N3C(=O)C4CCCCC4C3=O)cc21 (stereo not drawn),10.5%,–
COc1ccc(CCNC(=O)CSCc2ccc(Br)cc2)cc1OC,1.85%,–
O=C(C1CCCN(S(=O)(=O)c2ccccc2)C1)N1CCN(c2ccc(F)cc2)CC1 (stereo not drawn),-1.43%,–
O=C(Nc1ccccc1)Nc1nc2ccccc2s1,-14%,–
CN(C)c1ccc(/C=C2\NC(=S)N(Cc3ccccc3)C2=O)cc1,–,11.2 µM (active)
O=C(Nc1cccc(NC(=O)c2ccccc2[N+](=O)[O-])c1)c1ccccc1Cl,-0.237%,–
O=C(NC1CCCCC1)c1ccc2c(=O)n(CC3CCCO3)c(=O)[nH]c2c1 (stereo not drawn),-5.27%,–
CCC1C/C(=C/c2cccs2)C(=O)/C(=C/c2cccs2)C1 (stereo not drawn),-6.69%,–
Cc1nc2ccccc2c(=O)n1NC(=O)c1ccccc1,4.4%,–
Cc1cc(NC(=O)c2ccccc2C)no1,-5.27%,–
Cc1cccc(CCNS(=O)(=O)c2ccc3c(c2)NC(=O)CO3)c1,10.3%,–
COc1cc(N=Cc2c(O)c3ccccc3oc2=O)c(OC)cc1Cl,-16%,–
O=C(Nc1cccc(NC(=O)c2ccc(Br)cc2)c1)c1ccccc1,-10.1%,–
C/C=C/C=N/NC(=O)c1ccncc1,-9.63%,–
Cc1cccc(NC(=O)c2sc(-c3ccccc3)nc2-c2ccc([N+](=O)[O-])cc2)c1,8.36%,–
C=CS(=O)c1sc(Cl)c(N2CCOCC2)c1[N+](=O)[O-] (stereo not drawn),–,3.98 µM (active)
CCOC(CNC(=O)C1CCN(S(=O)(=O)c2ccc3nc4c(c(C(=O)O)c3c2)CC(C)CC4)CC1)OCC (stereo not drawn),-5.96%,–
O=C(COC(=O)CCCSc1nc2ccccc2[nH]1)Nc1ccc(Oc2ccccc2)cc1,-5.22%,–
Cc1ccc(N=Nc2c(C)[nH]n(-c3ccccc3)c2=O)cc1,5.41%,–
CCCN1CCn2c3c(c4cc(Br)ccc42)CCCC31 (stereo not drawn),1.59%,–
CCCOc1ccc(Cc2c(Cl)nc(SC)nc2NC)cc1,–,7.08 µM (active)
O=C1/C(=C\c2ccsc2)NC(=S)N1c1ccccc1,–,22.4 µM (active)
C=CC(=O)c1ccc2ccccc2c1,–,0.708 µM (active)
CCOc1ccc(-n2c(SCC(=O)OC)nc3sc4c(c3c2=O)CCN(C)C4)cc1,-2.56%,–

SMILES,"activity, negative = inhibition",Potency
O=C(Nc1ccc(O)cc1)c1ccc(NC(=O)c2ccco2)cc1,21.4%,–
CCN(CC(=O)Nc1ccc(C)c(S(=O)(=O)N(C)C)c1)Cc1ccccc1,-1.1%,–
Cc1ccc(-c2cnc(NC(=O)CCC(=O)N(C)Cc3ccccc3)n2C)cc1,–,4.47 µM (active)
CCOc1ccc(N(CC(=O)Nc2ccccc2F)S(=O)(=O)c2c(C)[nH]c(=O)[nH]c2=O)cc1,-3.41%,–
CCc1cccc(NC(=S)N(CCN(C)C)C2CCN(C(C)C)CC2)c1,3.51%,–
Cc1cc(SCc2c(F)cccc2Cl)nc(=O)[nH]1,2.98%,–
COc1cc(NC(=O)c2ccccc2)c(OC)cc1NC(=O)Cc1ccccc1,-4.59%,–
COc1ccc(NC(=O)CSc2nc(SC)ns2)c(OC)c1,-10.1%,–
CCOC(=O)c1ccc(NC(=O)c2cc(=O)[nH]c3ccccc23)cc1,-1.66%,–
C#CC(C)(C)NC(=O)c1cnc(-c2ccccc2)nc1-c1ccccc1,-20.7%,–
C/C(=N\NC(=S)Nc1ccc(C)cc1)c1cc2ccccc2o1,–,0.794 µM (active)
O=C(O)CCCn1c(=O)c2cccn2c2ccc(F)cc21,2.07%,–
CSc1ccccc1NC(=O)c1ccc2c(c1)CCN2S(C)(=O)=O,-7.46%,–
CCCOc1ccc(CNC(=O)C2CCN(c3nn4c(=O)cc(C)nc4s3)CC2)cc1,-5.78%,–
O=C(Nc1ccccc1Cl)/C(Cl)=C(\Cl)S(=O)c1ccccc1 (stereo not drawn),–,0.794 µM (active)
COc1cc2[nH]c(=S)n(Cc3ccc(C)o3)c(=O)c2cc1OC,–,10 µM (active)
CC(=O)c1cccc(NC(=O)C2COc3ccccc3O2)c1 (stereo not drawn),28.1%,–
CN(CC1CCCO1)S(=O)(=O)c1ccc(C(=O)Nc2ccc(F)cc2)cc1 (stereo not drawn),0%,–
COc1ccccc1N(C)C(=O)c1cc(S(=O)(=O)N2CCc3ccccc32)cn1C,3.02%,–
Cc1cccc(C(=O)Nc2nnc(Cc3c[nH]c4ccccc34)s2)c1,0.0774%,–
Cc1c(C(C)(C)O)[nH]c2ccc(C#N)cc12,0.547%,–
COc1ccc(CN2C3CCCC2CC(NC(=O)c2cccc(F)c2)C3)cc1 (stereo not drawn),4.69%,–
Cc1ccnc(-n2sc3ccccc3c2=O)n1,–,11.2 µM (active)
COc1ccc(-c2nc(CS(=O)(=O)CC(=O)NCc3cccc(Br)c3)c(C)o2)cc1,-15.1%,–
CC1CCN(S(=O)(=O)c2ccc3c(ccn3CC(=O)O)c2)CC1,0.253%,–
Clc1ccc(CN2CCN(/N=C/c3cccnc3)CC2)cc1,-6.15%,–
